# From PubChem BioAssay (EPA / NIEHS)
# Active and inactive are the calls of the source. Rule for the calls: active = hit-call score of the fitted dose curve at least 0.9, where 1 is the maximum; inactive = score below 0.9.
# Columns and labels:
# [1] = APR_HepG2_P-H2AX_72hr: Apredica 72-hour HepG2 Assay for H2AX Phosphorylation (AID 2282916); conditions: imaging, actives raise or lower the signal;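 note: phospho-histone H2A.x immunostain intensity per cell marking DNA damage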
# Outline: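 Phospho-H2A.x imaging endpoint in HepG2 after 72 hr compound exposure (0.39–200 uM, duplicate wells). Activity derived by bidirectional curve fitting with DMSO as baseline.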
# [2] = APR_HepG2_MitoMembPot_72hr: Apredica 72-hour HepG2 Assay for Mitochondrial Membrane Potential (AID 2282917); conditions: imaging, actives raise or lower the signal
# Outline: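 HepG2 cells dosed 72 hr with compound at 0.39–200 uM in duplicate, 0.5% v/v DMSO final. Mitochondria stained with 250 nM MitoTracker Red CMXRos for 30 min before formaldehyde fixation, imaged by high-content fluorescence; bidirectional fit versus DMSO.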
# [3] = APR_HepG2_MicrotubuleCSK_72hr: Apredica 72-hour HepG2 Assay for Microtubule CSK Stabilty (AID 2282919); conditions: HepG2 microtubule cytoskeleton, high-content imaging, actives raise or lower the signal
# Outline: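 HepG2, 72 hr cmpd exposure, 0.39–200 uM (10 pts, duplicate), 0.5% DMSO. 3.7% formaldehyde fix, 0.5% Triton perm, anti-alpha-tubulin/Cy5 plus Hoechst. HCS fluorescence intensity; bidirectional fit vs DMSO baseline; taxol as positive control.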
# [4] = APR_HepG2_P-H2AX_24hr: Apredica 24-hour HepG2 Assay for H2AX Phosphorylation (AID 2282920); conditions: high-content imaging, actives raise or lower the signal
# Outline: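 HepG2 cells dosed 24 h at 0.39–200 uM (10 points, duplicate, 0.5% DMSO final). Formaldehyde-fixed and permeabilized, then immunostained for phospho-H2A.x with Hoechst. Fluorescence quantified by high-content imaging, fitted bidirectionally versus DMSO.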
# [5] = APR_HepG2_StressKinase_72hr: Apredica 72-hour HepG2 Assay for Stress Kinase (AID 2282921); conditions: HepG2 stress kinase (phospho-c-Jun) imaging, actives raise or lower the signal
# Outline: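 Stress kinase signal reflects nuclear phospho-c-Jun staining in fixed, permeabilized cells exposed 72 h to compound at 0.39–200 uM; DMSO-normalized, fitted for increases or decreases.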
# [6] = APR_HepG2_StressKinase_24hr: Apredica 24-hour HepG2 Assay for Stress Kinase (AID 2282922); conditions: HepG2 stress kinase (phospho-c-Jun) imaging, actives raise or lower the signal
# Outline: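 Read-out: phospho-c-Jun immunofluorescence (Cy3 secondary) quantified by high-content imaging at 20x, nuclei defined by Hoechst 33342. Human HepG2 liver cells dosed 24 hr, 0.39–200 uM, DMSO 0.5% v/v; gain or loss of signal fitted relative to DMSO.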
# [7] = APR_HepG2_p53Act_72hr: Apredica 72-hour HepG2 Assay for p53 Activation (AID 2282923); conditions: high-content imaging, actives raise or lower the signal;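 note: average cellular p53 protein immunofluorescence intensity in HepG2 cells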
# Outline: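 Fixed-cell p53 staining (sheep primary, Cy5 secondary) measured by fluorescence imaging following 72 hr treatment at 0.39–200 uM in 0.5% DMSO; DMSO served as negative control and baseline.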
# [8] = APR_HepG2_MitoMass_72hr: Apredica 72-hour HepG2 Assay for Mitochondrial Mass (AID 2282924); conditions: high-content imaging, actives raise or lower the signal;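 note: MitoTracker Red CMXRos stain intensity per cell imaged as mitochondrial mass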
# Outline: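 Read-out: MitoTracker Red fluorescence intensity from automated imaging (20x, six fields per well) in human HepG2 liver cells. Dosing ran 72 hr, 0.39–200 uM, 0.5% DMSO; bidirectional curve fitting versus DMSO baseline.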
# [9] = ATG_CRE_CIS: Attagene CIS-FACTORIAL HepG2 Assay for human cAMP Responsive Element (CRE) binding protein 3 (AID 2282926); conditions: HepG2 CRE cis-reporter, Attagene multiplexed mRNA; actives raise or lower the signal
# Outline: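 Induced reporter mRNA from a CRE cis element, measured in HepG2 among many multiplexed units at 24 h. Detection used RT-PCR plus capillary electrophoresis of fluorescent fragments; DMSO served as negative control.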
# [10] = target: CCAAT/enhancer-binding protein beta (Homo sapiens) (UniProt P17676); test: ATG_C_EBP_CIS: Attagene CIS-FACTORIAL HepG2 Assay for human CCAAT/Enhancer Binding Protein (C/EBP) beta (AID 2282927); conditions: HepG2 Attagene cis-factorial transcription factor reporter; actives raise or lower the signal
# Chain of CCAAT/enhancer-binding protein beta (Homo sapiens) (P17676 whole entry, looked up): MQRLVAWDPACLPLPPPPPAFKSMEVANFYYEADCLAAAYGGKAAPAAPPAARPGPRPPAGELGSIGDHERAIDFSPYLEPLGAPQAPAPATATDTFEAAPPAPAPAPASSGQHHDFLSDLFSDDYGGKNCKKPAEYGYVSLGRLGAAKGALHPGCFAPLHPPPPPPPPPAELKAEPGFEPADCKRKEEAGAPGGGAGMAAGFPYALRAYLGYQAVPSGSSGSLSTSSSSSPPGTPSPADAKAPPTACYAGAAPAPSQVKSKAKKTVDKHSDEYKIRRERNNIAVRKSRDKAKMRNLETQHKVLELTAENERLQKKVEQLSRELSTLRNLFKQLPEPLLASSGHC
# Outline: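 HepG2, transient MRTU transfection, 24 h treatment. RT-PCR plus CE fluorescence; DMSO negative control, bidirectional fit.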
# [11] = ATG_CMV_CIS: Attagene CIS-FACTORIAL HepG2 Assay for human CMV (Internal Marker) (AID 2282928); conditions: HepG2 CMV promoter reporter, transcription factor profiling; actives raise or lower the signal;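 note: endpoint acts as a background internal control marker rather than a target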
# Outline: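 Reporter transcripts from transfected HepG2 cells are isolated after 24 h of chemical dosing, reverse-transcribed and amplified. Fragments labeled with 6-FAM are cut with HpaI and quantified by capillary electrophoresis; DMSO defines baseline.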
# [12] = ATG_DR4_LXR_CIS: Attagene CIS-FACTORIAL HepG2 Assay for human Liver X Receptor (LXR), DR4 submotif (AID 2282929); conditions: HepG2 Attagene DR4 cis-reporter, mRNA transcription; actives raise or lower the signal
# Outline: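 Transiently transfected HepG2 liver cells; cis-regulated reporters; 24 h dosing. RT-PCR plus CE read-out of reporter mRNA. DMSO baseline, bidirectional curve fitting.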
# [13] = ATG_AP_1_CIS: Attagene CIS-FACTORIAL HepG2 Assay for human Activator Protein 1 (AP-1) (AID 2282931); conditions: HepG2 Attagene cis-factorial AP-1 reporter mRNA; actives raise or lower the signal
# Outline: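 We transfected HepG2 cells transiently with a set of cis-regulated reporter transcription units, dosed them for 24 h, and quantified reporter mRNA via RT-PCR and capillary electrophoresis, scoring gain or loss of signal relative to DMSO.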
# [14] = ATG_AP_2_CIS: Attagene CIS-FACTORIAL HepG2 Assay for human Activator Protein 2 (AP-2) (AID 2282932); conditions: HepG2 AP-2 cis-reporter, Attagene transcription factor profiling; actives raise or lower the signal
# Outline: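 Read-out: fluorescent reporter mRNA via RT-PCR and capillary electrophoresis, 24 h post-dose in transiently transfected HepG2. Endogenous factors drive cis-promoter reporters; gain or loss of signal fitted bidirectionally against DMSO.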
# [15] = ATG_BRE_CIS: Attagene CIS-FACTORIAL HepG2 Assay for human Bone Morphogenetic Protein (BMP) Response Element (BRE) (AID 2282933); conditions: HepG2 BMP response element reporter, Attagene transcription factor profiling; actives raise or lower the signal
# Outline: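 Endogenous transcription factor activity read in transiently transfected HepG2 cells after 24 h chemical exposure. Bidirectional curve fitting against DMSO; readout is reporter transcript level by RT-PCR with capillary electrophoresis of labelled products.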
# [16] = target: Retinoic acid receptor alpha (Homo sapiens) (UniProt P10276); test: ATG_DR5_RAR_CIS: Attagene CIS-FACTORIAL HepG2 Assay for human Retinoic Acid Receptor Alpha (RARE), DR5 submotif (AID 2282934); conditions: HepG2 Attagene cis-factorial RARE DR5 reporter, mRNA; actives raise or lower the signal
# Chain of Retinoic acid receptor alpha (Homo sapiens) (P10276 whole entry, looked up): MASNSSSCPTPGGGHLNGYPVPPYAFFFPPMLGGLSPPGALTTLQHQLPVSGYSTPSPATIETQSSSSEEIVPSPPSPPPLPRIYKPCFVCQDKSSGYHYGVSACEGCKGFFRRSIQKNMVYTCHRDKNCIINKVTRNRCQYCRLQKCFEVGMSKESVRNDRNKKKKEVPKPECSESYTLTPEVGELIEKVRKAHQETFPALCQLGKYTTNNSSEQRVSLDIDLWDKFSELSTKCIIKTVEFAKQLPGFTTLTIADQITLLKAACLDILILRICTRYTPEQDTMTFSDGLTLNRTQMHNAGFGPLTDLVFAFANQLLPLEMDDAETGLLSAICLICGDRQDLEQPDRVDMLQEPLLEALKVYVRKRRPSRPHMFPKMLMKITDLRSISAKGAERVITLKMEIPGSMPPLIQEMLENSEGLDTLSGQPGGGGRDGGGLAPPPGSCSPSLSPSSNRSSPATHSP
# Outline: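 After 24 h of chemical exposure, transiently transfected HepG2 cells were lysed for total RNA; the DR5-regulated reporter transcript was quantified via RT-PCR and capillary electrophoresis, with activity fitted bidirectionally against DMSO.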
# [17] = target: Transcription factor E2F1 (Homo sapiens) (UniProt Q01094); test: ATG_E2F_CIS: Attagene CIS-FACTORIAL HepG2 Assay for human E2F Transcription Factor 1 (AID 2282935); conditions: HepG2 Attagene cis-reporter, E2F reporter RNA transcripts; actives raise or lower the signal
# Chain of Transcription factor E2F1 (Homo sapiens) (Q01094 whole entry, looked up): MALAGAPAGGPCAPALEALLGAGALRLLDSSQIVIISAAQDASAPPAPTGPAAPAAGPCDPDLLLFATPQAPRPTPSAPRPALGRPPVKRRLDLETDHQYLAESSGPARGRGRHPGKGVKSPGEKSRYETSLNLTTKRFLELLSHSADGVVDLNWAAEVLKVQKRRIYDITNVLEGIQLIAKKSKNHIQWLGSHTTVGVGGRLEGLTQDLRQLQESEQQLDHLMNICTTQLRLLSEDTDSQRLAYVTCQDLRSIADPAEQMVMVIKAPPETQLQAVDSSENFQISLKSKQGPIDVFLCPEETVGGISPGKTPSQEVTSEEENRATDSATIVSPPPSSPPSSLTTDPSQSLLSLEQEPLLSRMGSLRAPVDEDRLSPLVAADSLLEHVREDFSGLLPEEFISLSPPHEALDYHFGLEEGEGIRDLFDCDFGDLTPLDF
# Outline: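 Transient MRTU transfection of HepG2; 24 h compound exposure; RNA → oligo(dT) RT → PCR → FAM label → HpaI cut → CE fluorescence. Gain/loss of signal fit against DMSO.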
# [18] = target: Aryl hydrocarbon receptor (Homo sapiens) (UniProt P35869); test: ATG_Ahr_CIS: Attagene CIS-FACTORIAL HepG2 Assay for human Aryl Hydrocarbon Receptor (Ahr) (AID 2282930); conditions: HepG2 AhR cis-factorial reporter transcription; actives raise or lower the signal
# Chain of Aryl hydrocarbon receptor (Homo sapiens) (P35869 whole entry, looked up): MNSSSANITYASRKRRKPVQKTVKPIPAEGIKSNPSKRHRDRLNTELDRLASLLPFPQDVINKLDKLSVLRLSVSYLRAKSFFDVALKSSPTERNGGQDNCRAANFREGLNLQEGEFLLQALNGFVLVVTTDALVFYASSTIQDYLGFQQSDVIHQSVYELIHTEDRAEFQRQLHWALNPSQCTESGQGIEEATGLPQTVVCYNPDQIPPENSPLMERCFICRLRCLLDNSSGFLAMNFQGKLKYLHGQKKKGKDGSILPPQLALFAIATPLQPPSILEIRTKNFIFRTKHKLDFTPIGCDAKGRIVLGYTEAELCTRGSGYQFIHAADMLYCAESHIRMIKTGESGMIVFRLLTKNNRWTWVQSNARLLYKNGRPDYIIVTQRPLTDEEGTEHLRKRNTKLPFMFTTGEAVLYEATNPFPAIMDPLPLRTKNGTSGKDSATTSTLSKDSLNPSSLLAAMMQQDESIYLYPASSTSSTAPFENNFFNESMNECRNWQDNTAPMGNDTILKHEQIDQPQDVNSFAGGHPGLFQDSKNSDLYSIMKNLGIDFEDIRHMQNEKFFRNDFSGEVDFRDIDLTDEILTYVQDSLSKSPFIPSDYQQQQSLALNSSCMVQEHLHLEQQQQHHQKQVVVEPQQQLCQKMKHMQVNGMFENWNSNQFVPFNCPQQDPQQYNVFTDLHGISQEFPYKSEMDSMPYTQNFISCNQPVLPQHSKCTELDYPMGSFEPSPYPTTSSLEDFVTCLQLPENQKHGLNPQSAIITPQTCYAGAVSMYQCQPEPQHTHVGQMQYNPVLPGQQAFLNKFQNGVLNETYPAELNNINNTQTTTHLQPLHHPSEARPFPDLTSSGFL
# Outline: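 Endogenous factor activity is tracked through cis-promoter reporter units transfected into HepG2 cells. Transcript levels at 24 h are read by fluorescent RT-PCR and capillary electrophoresis, with activity in either direction scored relative to DMSO.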
# [19] = APR_HepG2_NuclearSize_72hr: Apredica 72-hour HepG2 Assay for Nuclear Size (AID 2282925); conditions: high-content imaging, actives raise or lower the signal
# Outline: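 Read-out: nuclear diameter from Hoechst 33342 images (ArrayScan, 20x, six fields/well), via cell-cycle image analysis. HepG2 were dosed 0.39–200 uM for 72 hr in 0.5% DMSO. Bidirectional fit relative to DMSO.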
smiles,measurement,setting,value
c1ccc(NNc2ccccc2)cc1,AC50,[1],100 µM (active)
same,outcome,[2],inactive
same,outcome,[3],inactive
same,outcome,[4],inactive
same,outcome,[5],inactive
same,outcome,[6],inactive
same,AC50,[7],98.9 µM (active)
same,AC50,[8],150 µM (active)
same,outcome,[9],inactive
same,outcome,[10],inactive
same,outcome,[11],inactive
same,AC50,[12],100 µM (active)
same,outcome,[13],inactive
same,outcome,[14],inactive
same,outcome,[15],inactive
same,outcome,[16],inactive
same,outcome,[17],inactive
COC(=O)Nc1nc2ccccc2[nH]1,AC50,[1],5.9 µM (active)
same,outcome,[2],inactive
same,outcome,[3],inactive
same,AC50,[4],5.54 µM (active)
same,AC50,[5],6.75 µM (active)
same,AC50,[6],36.3 µM (active)
same,AC50,[7],2.8 µM (active)
same,AC50,[8],5.43 µM (active)
same,outcome,[9],inactive
same,outcome,[10],inactive
same,outcome,[11],inactive
same,outcome,[12],inactive
same,AC50,[18],13.3 µM (active)
same,outcome,[13],inactive
same,outcome,[14],inactive
same,outcome,[15],inactive
same,outcome,[16],inactive
same,outcome,[17],inactive
Nc1ccc(Cl)cc1N,AC50,[1],5.9 µM (active)
same,outcome,[2],inactive
same,AC50,[3],3.83 µM (active)
same,AC50,[4],1.2 µM (active)
same,outcome,[5],inactive
same,outcome,[6],inactive
same,AC50,[7],3.54 µM (active)
same,outcome,[8],inactive
same,outcome,[9],inactive
same,outcome,[10],inactive
same,AC50,[11],6.32 µM (active)
same,outcome,[12],inactive
same,AC50,[18],0.431 µM (active)
same,outcome,[14],inactive
same,outcome,[15],inactive
same,outcome,[16],inactive
same,outcome,[17],inactive
Clc1ccccc1Cl,outcome,[1],inactive
same,outcome,[2],inactive
same,outcome,[3],inactive
same,outcome,[4],inactive
same,outcome,[5],inactive
same,outcome,[6],inactive
same,outcome,[8],inactive
same,outcome,[9],inactive
same,outcome,[10],inactive
same,outcome,[11],inactive
same,outcome,[12],inactive
same,outcome,[14],inactive
same,outcome,[15],inactive
same,outcome,[16],inactive
same,outcome,[17],inactive
CN(C)c1ccc(C(=O)c2ccc(N(C)C)cc2)cc1,AC50,[1],15.4 µM (active)
same,outcome,[2],inactive
same,outcome,[3],inactive
same,AC50,[4],26.7 µM (active)
same,AC50,[5],9.87 µM (active)
same,AC50,[6],14 µM (active)
same,AC50,[7],0.292 µM (active)
same,AC50,[8],0.855 µM (active)
same,outcome,[9],inactive
same,outcome,[10],inactive
same,outcome,[11],inactive
same,outcome,[12],inactive
same,AC50,[18],65.5 µM (active)
same,outcome,[14],inactive
same,outcome,[15],inactive
same,outcome,[16],inactive
same,outcome,[17],inactive
O=C(Nc1ccccc1)c1ccccc1I,outcome,[1],inactive
same,outcome,[2],inactive
same,outcome,[3],inactive
same,outcome,[4],inactive
same,outcome,[5],inactive
same,outcome,[6],inactive
same,outcome,[8],inactive
same,outcome,[19],inactive
same,outcome,[9],inactive
same,outcome,[10],inactive
same,outcome,[11],inactive
same,AC50,[12],157 µM (active)
same,outcome,[13],inactive
same,outcome,[14],inactive
same,outcome,[15],inactive
same,outcome,[16],inactive
same,outcome,[17],inactive
OCCOCCO,outcome,[1],inactive
same,outcome,[2],inactive
same,outcome,[3],inactive
same,outcome,[4],inactive
same,outcome,[5],inactive
same,outcome,[6],inactive
same,outcome,[8],inactive
same,outcome,[19],inactive
same,outcome,[9],inactive
same,outcome,[10],inactive
same,outcome,[12],inactive
same,AC50,[13],0.00963 µM (active)
same,outcome,[14],inactive
same,outcome,[15],inactive
same,outcome,[16],inactive
same,outcome,[17],inactive
CCC[CH2][Sn]([Cl])([CH2]CCC)[CH2]CCC,AC50,[1],0.0111 µM (active)
same,outcome,[2],inactive
same,outcome,[3],inactive
same,AC50,[4],1.41 µM (active)
same,outcome,[5],inactive
same,AC50,[6],3.39 µM (active)
same,AC50,[7],0.0297 µM (active)
same,AC50,[8],0.0466 µM (active)
same,outcome,[19],inactive
same,outcome,[9],inactive
same,AC50,[10],0.097 µM (active)
same,AC50,[12],0.412 µM (active)
same,outcome,[14],inactive
same,outcome,[15],inactive
CC(C)COC(=O)c1ccccc1C(=O)OCC(C)C,outcome,[1],inactive
same,AC50,[2],80 µM (active)
same,outcome,[3],inactive
same,AC50,[4],77.3 µM (active)
same,outcome,[5],inactive
same,outcome,[6],inactive
same,AC50,[8],84.7 µM (active)
same,AC50,[9],59.3 µM (active)
same,outcome,[10],inactive
same,AC50,[12],73 µM (active)
same,AC50,[13],70.3 µM (active)
same,outcome,[14],inactive
same,AC50,[15],110 µM (active)
same,outcome,[16],inactive
same,outcome,[17],inactive
C[N+](C)(C)CC1CO1 (stereo not given),outcome,[1],inactive
same,outcome,[4],inactive
same,outcome,[5],inactive
same,outcome,[6],inactive
same,outcome,[7],inactive
same,outcome,[19],inactive
same,outcome,[9],inactive
same,outcome,[10],inactive
same,outcome,[12],inactive
same,outcome,[13],inactive
same,outcome,[14],inactive
same,outcome,[15],inactive
same,outcome,[16],inactive
same,outcome,[17],inactive
CCCCCCCCCCCCCN1CC(C)OC(C)C1 (stereo not given),outcome,[1],inactive
same,outcome,[2],inactive
same,outcome,[3],inactive
same,AC50,[4],76.6 µM (active)
same,outcome,[5],inactive
same,outcome,[6],inactive
same,outcome,[7],inactive
same,outcome,[8],inactive
same,outcome,[19],inactive
same,outcome,[9],inactive
same,outcome,[10],inactive
same,outcome,[12],inactive
same,outcome,[14],inactive
same,AC50,[15],50 µM (active)
same,outcome,[16],inactive
